Screens: PubChem, The Scripps Research Institute Molecular Screening Center
MOR-DOR ag-1 – agonists of OPRM1-OPRD1 heterodimerization, primary screen, cell-based, luminescence | Mu-type opioid receptor (Homo sapiens) + Delta-type opioid receptor (Homo sapiens), … | cells | activation, % at 9.3 µM | hit rate 0.3% among 340,000;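 note: 0% = vehicle-treated cells and 100% = reference agonist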
Target sequence (P35372 whole entry, looked up): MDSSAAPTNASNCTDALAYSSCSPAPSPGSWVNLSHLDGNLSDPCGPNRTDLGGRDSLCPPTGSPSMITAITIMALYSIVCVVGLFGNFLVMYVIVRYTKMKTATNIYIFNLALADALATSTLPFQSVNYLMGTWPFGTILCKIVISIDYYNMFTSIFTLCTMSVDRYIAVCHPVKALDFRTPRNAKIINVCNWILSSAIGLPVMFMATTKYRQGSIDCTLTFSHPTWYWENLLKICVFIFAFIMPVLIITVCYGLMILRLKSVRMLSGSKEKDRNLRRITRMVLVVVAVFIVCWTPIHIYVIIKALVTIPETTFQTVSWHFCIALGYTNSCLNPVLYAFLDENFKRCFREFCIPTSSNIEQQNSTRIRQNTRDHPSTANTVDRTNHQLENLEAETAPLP
Target sequence (P41143 whole entry, looked up): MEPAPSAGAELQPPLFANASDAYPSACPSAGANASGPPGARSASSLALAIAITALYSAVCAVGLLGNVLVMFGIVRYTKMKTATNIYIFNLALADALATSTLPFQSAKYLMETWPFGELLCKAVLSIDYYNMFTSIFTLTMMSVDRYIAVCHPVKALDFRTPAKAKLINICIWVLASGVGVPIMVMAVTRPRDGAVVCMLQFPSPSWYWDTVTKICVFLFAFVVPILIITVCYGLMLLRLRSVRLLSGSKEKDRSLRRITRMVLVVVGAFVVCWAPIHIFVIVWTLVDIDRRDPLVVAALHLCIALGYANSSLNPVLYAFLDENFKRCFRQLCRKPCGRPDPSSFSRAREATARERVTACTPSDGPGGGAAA
HTR5A ag – HTR5A agonists in luminescence cell assay, primary screen, counter-screen for OPRM1-OPRD1 heterodimer agonist project, full-deck HTS | 5-hydroxytryptamine receptor 5A (Homo sapiens), P47898 | cell-based | activation, % at 9.3 µM | hit rate 0.61% among 340,000 | AID 504692, 2011; in the data active = activation mostly above about 9.5%, no sharp cut-off; inactive = mostly below about 7.6%;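 note: 0% = cells with vehicle only and 100% = reference agonist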
MOR-DOR inv ag – inverse agonists of MOR-DOR heterodimerization, primary screen, cell-based, luminescence | hit rate 0.21% among 340,000 | Mu-type opioid receptor (Homo sapiens) + Delta-type opioid receptor (Homo sapiens), … | inhibition, % at 9.3 µM | cell-based MOR-DOR heterodimer luminescence, inverse agonism; in the data active = inhibition above about 22%, passing the limit was not always enough;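 note: 0% = cells with DMSO and 100% = wells without cells with DMSO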
HTR5A inv ag – HTR5A inverse agonists in luminescence cell assay, primary screen, counter-screen for OPRM1-OPRD1 heterodimer inverse agonist project, full-deck HTS; 5-hydroxytryptamine receptor 5A (Homo sapiens), P47898; hit rate 0.083% among 340,000; HTR5A cell line, inverse agonism; inhibition, % at 9.3 µM; in the data active = inhibition mostly above about 23%, no sharp cut-off; inactive = mostly below about 18%;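 note: 0% = cells with DMSO and 100% = no-cell wells with DMSO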
MOR-DOR ag-2 – OPRM1-OPRD1 heterodimerization promoters, counter-screen for HTR5A agonist project, cell-based, luminescence. shares compounds with HTR5A ag. U2OS counter-screen cells, complementation luminescence, 3 h. activation, % at 9.3 µM. hit rate 13% among 800. AID 504913, 2011
HTR5A ag conf – HTR5A agonists, retest of hits, confirmation, cell-based, luminescence; shares compounds with HTR5A ag; HTR5A agonist cell assay; activation, % at 9.3 µM; hit rate 17% among 800; in the data active = activation above about 17%;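 note: 0% = cells with vehicle only and 100% = full reference agonist response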
An asterisk follows results filed as active; nt = not tested or not shown; ! = a repeat was not active. Hits are enriched below; roughly 1.1% of the tested compounds scored in any of these assays. Cut-off read from the data, not from the text of the source, unless noted: active = activation above about 18%; inactive = the rest.

SMILES | MOR-DOR ag-1 | HTR5A ag | MOR-DOR inv ag | HTR5A inv ag | MOR-DOR ag-2 | HTR5A ag conf
Cn1c(SCC(=O)NCC2CCCO2)nc2c([nH]c3ccccc32)c1=O (stereo not drawn) | 0.6 | 22.4* | -3.5 | -5.6 | -0.9 | 1.2
CC[C@@H](C)[C@@H]1CN([C@@H](C)CN2CCC[C@H]2CN2C(N)=NC[C@@H]2Cc2ccccc2)C(=N)N1CCc1ccc(Cl)c(Cl)c1 | -1.2 | -12.3 | 6.6 | -20.0 | nt | nt
O=C(CCCc1nc(-c2ccc(Cl)cc2)no1)NC1CCCCC1 | -0.5 | 2.3 | 2.5 | -5.5 | nt | nt
COc1cccc(NC(=O)COc2ccc(S(=O)(=O)NC(C)C)cc2)c1 | -0.5 | 15.3* | 2.2 | -36.6 | 2.5 | 2.3
O=C(c1ccsc1)N1CCN(C(=O)c2cccs2)CC1 | -0.5 | -3.4 | 2.6 | -5.1 | nt | nt
Cc1ccc(C(=O)C2=C(O)C(=O)N(Cc3cccnc3)C2c2ccc(OC(C)C)cc2)o1 (stereo not drawn) | -5.7 | 2.4 | 18.6 | -13.9 | nt | nt
CCCc1nnc(NC(=O)c2c(O)c3c([nH]c2=O)CCCC3)s1 | -2.4 | 15.6* | 10.3 | -43.0 | 3.8 | 0.6
Cc1cc(C)c(-c2c(O)c3c(n(C)c2=O)CC(C)(C)CC3=O)c(C)c1 | -0.7 | -2.4 | 4.0 | 6.4 | nt | nt
CCOc1cc(/C=C2\CN(C)C/C(=C\c3ccc(O)c(OCC)c3)C2=O)ccc1O | -4.8 | -4.6 | 21.9 | 16.1 | nt | nt
CC1CCCCN1Cc1c(C#N)c2ccccc2n1C (stereo not drawn) | 3.8 | 20.8* | -21.4 | -57.3 | 3.0 | 1.8
COc1ccc(NS(=O)(=O)c2cccc(C(=O)NCC(c3ccccc3OC)N3CCCC3)c2)cc1 (stereo not drawn) | -0.5 | 1.6 | 3.4 | -21.3 | nt | nt
CCc1ccc(CN2CCC(Oc3ccc(C(=O)N4CCCC4)cc3)CC2)cc1 | -5.0 | 1.0 | 16.3 | 5.3 | nt | nt
CCOC(=O)C1=C(COC(=O)/C=C/c2ccco2)NC(=O)NC1C (stereo not drawn) | 3.7 | 16.0* | -23.5 | 3.1 | 3.6 | 0.1
Cc1ccc2sc(N(CCCN(C)C)C(=O)CCS(=O)(=O)c3ccccc3)nc2c1C | 4.2 | 15.2* | -20.9 | -56.9 | 6.8 | 10.2
C[N+]1(CN2C(=O)C3C4C=CC(C4)C3C2=O)CCCCC1 (stereo not drawn) | -2.7 | 5.2 | 13.4 | 16.2 | nt | nt
O=C(CCl)N(c1ccc(Cl)cc1)c1c[nH]c2ccccc12 | 2.4 | 16.4* | -12.0 | -26.6 | 0.7 | 20.7*
NC(=O)C1CCN(Cc2nc(-c3ccccc3)no2)CC1 | -1.8 | 17.0* | 8.0 | -46.7 | 0.4 | -1.3
Cc1ccccc1N(CC(=O)N/N=C/c1ccc(N(C)C)cc1)C(=O)c1ccccc1 | 0.5 | -2.2 | -2.9 | 6.7 | nt | nt
CCN1CCC(O)(/C=C/c2ccc(C(C)C)cc2)C(C(=O)/C=C/c2ccc(C(C)C)cc2)C1 (stereo not drawn) | 3.2 | 18.4* | -15.6 | -70.8 | 51.3* | 26.9*
Cc1nc2ccccc2n1CC(=O)c1ccc(O)c(O)c1 | 0.2 | 21.8* | -1.4 | -64.0 | 0.7 | 20.5*
COCCCn1c(C(C)C)nc2oc3cc(OC)ccc3c(=O)c2c1=O | -0.3 | 4.3 | 1.3 | 15.6 | nt | nt
CC(OC(=O)c1cc[n+]([O-])cc1)C(=O)NCc1ccccc1 (stereo not drawn) | 5.5 | 8.9 | -35.2 | -27.0 | nt | nt
O=C(NCc1nnc(SCC(=O)N2CCN(c3ccccc3)CC2)o1)c1ccccc1 | -1.9 | 3.8 | 9.9 | 3.1 | nt | nt
COC(=O)N1CCc2c(sc(NC(=O)C3COc4ccccc4O3)c2C(N)=O)C1 (stereo not drawn) | -0.3 | 61.3* | 2.2 | -168.5 | 3.1 | 43.0*
COc1ccc(Cl)cc1Nc1nc(C)nc2c1nnn2Cc1ccccc1 | 5.2 | -3.8 | -26.6 | -24.3 | nt | nt
SMILES | MOR-DOR ag-1 | HTR5A ag | MOR-DOR inv ag | HTR5A inv ag | MOR-DOR ag-2 | HTR5A ag conf
CN(C)c1cccc(C(=O)NCC2CCCO2)c1 (stereo not drawn) | -3.0 | 20.5* | 14.4 | -49.7 | 3.6 | 0.0
COc1cc(OC)c(C2SCCN2S(=O)(=O)c2ccc(F)cc2)cc1OC (stereo not drawn) | -0.7 | -1.3 | 3.9 | -36.4 | nt | nt
Cc1cccc(NC(=S)N/N=C2/CCCCc3ccccc32)c1 | -3.0 | -12.2 | 16.2 | 42.7 | nt | nt
Cc1ccc(C(=O)N/C(=C\c2cccs2)C(=O)NCCc2c[nH]c3ccccc23)cc1C | -3.4 | 18.5* | 16.4 | -44.2 | 2.3 | 38.5*
CN(C)S(=O)(=O)c1cccc(COC(=O)c2ccc(Cl)cc2O)c1 | 0.6 | 15.8* | -3.1 | 18.5 | 39.0* | -2.6
CC(=O)c1cccc(NC(=O)COc2ccccc2)c1 | -0.7 | 15.3* | 3.5 | -36.5 | 4.5 | 13.0
COc1ccc(/C=N/NC(=O)c2ccc(COc3ccccc3Cl)o2)c(OC)c1C | 11.6 | 21.9* | -62.0 | -38.1 | 8.4 | 15.5
O=C(OCC12CC3CC(CC(C3)C1)C2)c1ccc(NCc2cc(O)ccc2O)cc1 | 11.0 | 17.4* | -53.8 | -66.6 | 44.4* | 3.7
CCCc1ccc(C(=O)NNC(=O)c2ccc(Br)cc2)cc1 | 2.5 | 0.2 | -13.4 | -0.6 | nt | nt
COc1ccc(NC(=O)CSc2nnc(Cc3cccn3C)n2-c2ccc(C)cc2)cc1OC | -1.7 | 15.1* | 8.9 | -49.0 | 2.7 | 3.1
CCOC(=O)c1ccc(NC(=S)NC2CCCC2)cc1 | -1.1 | 14.9* | 5.1 | 12.2 | 4.0 | 3.6
COc1ccc(-n2nc3c(c2NC(=O)COc2cccc(OC)c2)CS(=O)(=O)C3)cc1 | 0.6 | 1.3 | -3.3 | -9.9 | nt | nt
CC1CCCC(NC(=O)COC(=O)c2cc(S(=O)(=O)N3CCOCC3)ccc2F)C1C (stereo not drawn) | 0.1 | 18.4* | -0.2 | -46.8 | 3.9 | 5.8
Cc1ccc(OCCn2c(CCNC(=O)C(C)C)nc3ccccc32)cc1 | -2.5 | 19.7* | 13.3 | -55.5 | 5.1 | 10.9
O=C(CNS(=O)(=O)c1ccccc1)OCC(=O)c1ccccc1Cl | -4.5 | 0.7 | 25.1 | 1.5 | nt | nt
CCOc1nc(CC(C)C)c2c(c1C#N)CC(C)(C)OC2 | 4.3 | 16.2* | -23.0 | 2.9 | 6.0 | -0.7
CC(C)Cn1cnc2c(SCc3ccccc3)nc(N)nc21 | -1.4 | -1.4 | 7.0 | 5.5 | nt | nt
CC(C)c1ccc(NC(=O)Cc2c(C(=O)O)n(C)c3ccccc23)cc1 | 0.0 | -2.0 | 0.1 | 7.3 | nt | nt
COc1cc(CN2CCN(Cc3ccc([N+](=O)[O-])cc3)CC2)c([N+](=O)[O-])cc1OC | 2.5 | 14.8* | -11.4 | -15.7 | 1.8 | -0.7
Cc1ccc2nc(-c3ccc(O)cc3)c(Nc3ccc4c(c3)OCCO4)n2c1 | 2.5 | 22.4* | -13.5 | -166.5 | 1.1 | 57.9*
CSc1nc2sc3c(c2c(=S)[nH]1)CC(C)(C)OC3 | -3.5 | -3.8 | 16.4 | 13.7 | nt | nt
CC(C)c1ccc(NC(=S)NC2CCCCCC2)cc1 | 3.6 | 15.7* | -19.8 | -43.5 | 26.9* | 4.0
COc1ccccc1CC(NC(C)=O)C(=O)N1CCN(C(=O)c2cccs2)CC1 (stereo not drawn) | -2.9 | -2.1 | 12.2 | 9.9 | nt | nt
